# Data taken from PubChem BioAssay (EPA / NIEHS).
# Inconclusive results are not listed. Calls of active or inactive are those of the source. How the source made its calls: active means hit-call score of the fitted dose curve at least 0.9, where 1 is the maximum; inconclusive means response in the unintended direction; inactive means score below 0.9.
# Test: CLD_ACTIN_24hr: CellzDirect (CLD) Gene Expression Assay for Baseline Control (Actin) at 24 hours (AID 2283670)
# Description: CLD_24hr is a cell-based, multiplexed-readout assay that uses hepatocyte, a human liver primary cell, with measurements taken at 24 hours after chemical dosing in a 96-well plate.CLD_ACTIN_24hr is one of 16 assay component(s) measured or calculated from the CLD_24hr assay. It is designed to make measurements of mRNA induction, a form of inducible reporter, as detected with chemiluminescence signals by Quantitative Nuclease Protection Assay (qNPA) technology.Data from the assay component CLD_ACTIN_24hr was analyzed at the endpoint, CLD_ACTIN_24hr, in the positive analysis fitting direction relative to DMSO as the negative control and baseline of activity. Using a type of inducible reporter, gain-of-signal activity can be used to understand changes in the reporter gene as they relate to the gene ACTA1. Furthermore, this assay endpoint can be referred to as a secondary readout, because this assay has produced multiple assay endpoints where this one serves a background control function. To generalize the intended target to other relatable targets, this assay endpoint is annotated to the background measurement intended target family, where subfamily is baseline control.
# Human hepatocyte cultures were treated daily for two consecutive days with fresh dosing solutions containing appropriate concentrations of the 320 ToxCast chemicals (chemical identities were blinded to CellzDirect and other ToxCast collaborators), vehicle control (0.2% DMSO), and positive control inducers as summarized in Table 1. Due to the large number of treatment groups and chemicals examined, the ToxCast chemicals were divided into two groups (spanning two independent cultures of hepatocytes from separate donor preparations (Hu778: ToxCast plates 1 and 2; Hu776: ToxCast plates 3 and 4). Each preparation of human hepatocyte cultures was treated with respective vehicle control, medium only control, set of six positive controls/reference chemicals for the five hepatic receptor pathways, and a subset of eight of the ToxCast chemicals (indoxacarb, pyrithiobac-sodium, norflurazon, cyhalofop-butyl, methomyl, thiram, acetochlor, and propiconazole). These replicate data, coupled with internal replicates designed within the blinded ToxCast chemical library, provided additional data to evaluate interindividual differences between hepatocyte preparations and their potential impact on chemical profiles.Cell morphology and integrity were evaluated using phase-contrast microscopy as an indicator of hepatocyte cell health (Tyson & Green, 1987). Cultures for each treatment group (i.e., media, vehicle [0.2% DMSO], positive control inducers [multiple concentrations], and the ToxCast chemicals [multiple concentrations]) were observed and cell morphology was assessed relative to vehicle control cultures at each harvest time point (0, 6, 24, or 48 h). […] Images were evaluated at the conclusion of the study to assess changes in cell integrity and account for the effects of chemical exposure on uncharacteristic changes in concentration-dependent gene expression profiles. The results from these determinations of apparent cytotoxicity were annotated (yes/no) alongside the corresponding qNPA data for reference.At the conclusion of each treatment period, hepatocyte cultures (96-well) were washed with 1 volume of HBSS, lysed by addition of 25 ul ArrayPlate lysis buffer (HTG, Tucson, AZ), and 70 ul/well of Denaturation Oil, denatured by incubation at 95C for 10 min, and frozen at approximately -70C until analysis by nuclease protection assay (qNPA) (Roberts et al., 2007). For qNPA analysis, cell lysates were thawed at 50C for approximately 30 min, qNPA probes were added, and samples were incubated at 95C for 10 min to begin the detection process by denaturing the target RNA, dissociating the duplexes and secondary structure hybridization. At the conclusion of the hybridization period, S1 nuclease reagent was added to each sample to digest all nonprotected nucleotides at 50C for 60-90 min. […]
row,Structure (SMILES),outcome
1,COC(=O)C=C(C)OP(=O)(OC)OC,inactive
2,C=CC1(C)OC(=O)N(c2cc(Cl)cc(Cl)c2)C1=O (stereo unspecified),inactive
3,CCCCNC(=O)OCC#CI,inactive
4,CCCCNC(=O)n1c(NC(=O)OC)nc2ccccc21,inactive
5,COC(=O)c1ccccc1C(=O)OC,inactive
6,CC(Oc1ccc(Cl)cc1Cl)C(=O)O (stereo unspecified),inactive
7,COc1cnc(OC)n2nc(NS(=O)(=O)c3c(OCC(F)F)cccc3C(F)(F)F)nc12,inactive
8,C=CCC1=C(C)C(OC(=O)C2C(C=C(C)C)C2(C)C)CC1=O (stereo unspecified),inactive
9,CC(C)(C)c1ccc(CSc2cnn(C(C)(C)C)c(=O)c2Cl)cc1,inactive
10,CNC(=O)ON=CC(C)(C)SC,inactive
11,COc1nc(C)nc(NC(=O)NS(=O)(=O)c2ccccc2Cl)n1,inactive
12,CCc1nn(C)c(C(=O)NCc2ccc(C(C)(C)C)cc2)c1Cl,inactive
13,Oc1ccccc1-c1ccccc1,inactive
14,N#Cc1cc(Br)c(O)c(Br)c1,inactive
15,Cc1ccc(-c2c(Cl)nc(C#N)n2S(=O)(=O)N(C)C)cc1,inactive
16,CC(C)C1(C)N=C(c2nc3ccccc3cc2C(=O)O)NC1=O (stereo unspecified),inactive

row,Structure (SMILES),outcome
1,CCNc1nc(Cl)nc(NCC)n1,inactive
2,CCNc1nc(Cl)nc(NC(C)C)n1,inactive
3,COc1nc(NC(C)C)nc(NC(C)C)n1,inactive
4,COC(=O)N(OC)c1ccccc1COc1ccn(-c2ccc(Cl)cc2)n1,inactive
5,CCCCC(CC)COC(=O)c1ccccc1C(=O)OCC(CC)CCCC (stereo unspecified),inactive
6,N#CC(CCc1ccc(Cl)cc1)(Cn1cncn1)c1ccccc1 (stereo unspecified),inactive
7,COC(=O)C(C)Oc1ccc(Oc2ccc(Cl)cc2Cl)cc1 (stereo unspecified),inactive
8,CCCCOC(=O)c1ccccc1C(=O)OCCCC,inactive
9,Cc1c(F)c(F)c(COC(=O)C2C(/C=C(\Cl)C(F)(F)F)C2(C)C)c(F)c1F (stereo unspecified),inactive
10,CN(C)C(=S)SSC(=S)N(C)C,inactive
11,N#Cc1nn(-c2c(Cl)cc(C(F)(F)F)cc2Cl)c(N)c1S(=O)C(F)(F)F (stereo unspecified),inactive
12,CS/C(C)=N/OC(=O)N(C)SN(C)C(=O)O/N=C(\C)SC,inactive
13,CCCC1COC(Cn2cncn2)(c2ccc(Cl)cc2Cl)O1 (stereo unspecified),inactive
14,CNC(=S)S,inactive
15,OC(c1ccc(Cl)cc1)(c1cncnc1)c1ccccc1Cl (stereo unspecified),inactive
